A number with no mark means an inactive call.

For this test, the system named is Ditylenchus dipsaci. Description: proportion of mobile D. dipsaci (mixed stage) relative to DMSO control (fraction of DMSO control); higher = more viable, less nematicidal, active = 0.86 or less; extreme values may be limits of the assay. Conditions: 60 µM; 5 days; temperature: 20 °C. Summed up:
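Mobility, expressed relative to DMSO controls, is the mean of two biological replicates. The test organisms were D. dipsaci grown on pea plants in Gamborg B-5 agar and extracted into water by filter funnel, with about 20 added per well of a 96-well plate in distilled water. Compound was pinned to 60 µM final (0.6% v/v DMSO), plates were sealed and shaken at 200 rpm for 5 days at 20 °C, and mobile worms were scored under a microscope once 2 µL 1 M NaOH had been added.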
`C=CCOc1cccc(-c2nc(-c3cccnc3)no2)c1`: the “proportion of mobile D. dipsaci” value was 1. Consider `Cc1ccccc1OCc1nc(-c2ccc(F)cc2)no1`, for which the “proportion of mobile D. dipsaci” value is 1.

As to `CC(C)c1ccc(NC(=O)CSc2nnc(-c3ccc(Br)cc3)o2)cc1`, the “proportion of mobile D. dipsaci” value is 1. As for `CC1CCN(C(=O)CSc2nnc(-c3cc4ccccc4o3)o2)CC1`, the figure is 1. With `Cc1cccc(C)c1NC(=O)CSc1nnc(-c2ccncc2)o1`, the “proportion of mobile D. dipsaci” value was 1. As to `CC(C)C(=O)Nc1ccccc1-c1nc(-c2ccccc2)no1`, the “proportion of mobile D. dipsaci” value was 1. In the case of `Clc1ccccc1-c1noc(-c2ccncc2)n1`, the “proportion of mobile D. dipsaci” value was 1. Under `Cc1ccc(-c2nc(-c3ccc4c(c3)OCO4)no2)cc1` stands 1; under `Cc1ccc(-c2nc(-c3cccc(C(F)(F)F)c3)no2)cc1`, 1.

Consider `Cc1ccc(-c2noc(COc3ccc(Cl)c(C)c3)n2)cc1`, for which the “proportion of mobile D. dipsaci” value is 1. `COc1nc(-c2ccc(C)cc2)ccc1-c1noc(-c2cccc(C)c2)n1`: the “proportion of mobile D. dipsaci” value was 1. Under `Cc1ccccc1OCc1nc(-c2ccc(NC(=O)c3ccc(Br)o3)cc2)no1` stands 1; under `Cc1ccc(Cl)cc1NC(=O)CSc1nnc(-c2ccncc2)o1`, 1; under `Cc1ccccc1CSc1nnc(-c2ccco2)n1C`, 0.75 (active). As for `Cc1ccccc1-c1nnc(SCC(=O)Nc2cc(C(F)(F)F)ccc2N2CCOCC2)o1`, the figure is 1; as for `Clc1ccc(-c2noc(-c3ccccc3Cl)n2)cc1`, 1.

Regarding `CC(C)(C)c1ccc(OCc2nc(-c3ccccc3)no2)cc1`, the “proportion of mobile D. dipsaci” value was 1. As for `COc1ccccc1-c1noc(-c2ccc(C(C)(C)C)cc2)n1`, the figure is 1.

On to `O=C(CSc1nnc(-c2cccc(Cl)c2)o1)Nc1ccccc1`, for which the “proportion of mobile D. dipsaci” value was 1. As for `CC(C)Oc1ccc(-c2nc(-c3ccccn3)no2)cc1`, the figure is 1; as for `Clc1ccc(SCc2nc(-c3ccccn3)no2)cc1`, 1; as for `O=C(CSc1nnc(-c2ccccc2)o1)Nc1cc(C(F)(F)F)ccc1Cl`, 1. Under `O=C(NCc1cccnc1)c1ccccc1-c1nc(-c2ccccc2Cl)no1` stands 1; under `Cc1ccc(-c2nnc(SCc3ccccc3)o2)cc1`, 0.889; under `O=C(CSc1nnc(-c2ccc(Br)cc2)o1)NC1CCCC1`, 1. As to `Cc1cc(Cl)ccc1NC(=O)CSc1nnc(-c2ccncc2)o1`, the “proportion of mobile D. dipsaci” value is 1. For `Cc1ccc(CSc2nnc(-c3ccncc3)o2)cc1`, the “proportion of mobile D. dipsaci” value was 0.75 (active). Take `CC(C)(C)NC(=O)CSc1nnc(-c2ccc(C(C)(C)C)cc2)o1`: the “proportion of mobile D. dipsaci” value was 1.

In the case of `Brc1cccc(-c2nc(-c3ccccc3)no2)c1`, the “proportion of mobile D. dipsaci” value was 1.

Turning to `O=C(CSc1nnc(-c2cccc(Br)c2)o1)c1ccc2c(c1)CCCC2`, the “proportion of mobile D. dipsaci” value was 1.

As for `COc1cccc(-c2nc(-c3ccc(C)cc3)no2)c1`, the “proportion of mobile D. dipsaci” value was 1.

With `CCOc1nc(-c2ccccc2)ccc1-c1noc(-c2ccccc2F)n1`, the “proportion of mobile D. dipsaci” value is 1. As for `Cc1cccc(OCc2nc(-c3ccccc3)no2)c1`, the figure is 1; as for `Cc1ccc(-c2nc(-c3cccc(C)c3)no2)cc1`, 1; as for `Cc1ccc(-c2nnc(SCC(=O)Nc3cc(C)ccc3C)o2)cc1`, 1. Under `CCOc1ccccc1-c1nnc(SCC(=O)c2ccccc2)o1` stands 1; under `Fc1ccc(-c2noc(COc3ccccc3)n2)cc1`, 1; under `COc1ccc(-c2noc(-c3ccc(Cl)cc3Cl)n2)cc1`, 1.

For the molecule `COc1cccc(-c2noc(CSc3ccc(Cl)cc3)n2)c1`, the “proportion of mobile D. dipsaci” value was 1.

These data come from the supplement of paper PMC11219838.
